# From PubChem BioAssay (EPA / NIEHS)
# Calls of active or inactive are those of the source. How the source made its calls: active means hit-call score of the fitted dose curve at least 0.9, where 1 is the maximum; inactive means score below 0.9.
# Tests used:
# [1] = read-out: Urokinase-type plasminogen activator receptor (uPAR), PLAUR (gene 5329); assay: BSK_4H_uPAR: BioMAP Diversity Plus: 4H Assay for Urokinase-type plasminogen activator receptor (uPAR) Biomarker Activity (AID 2283030); details: primary human endothelial cells (HUVEC); actives raise or lower the signal
# How it was run: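 Human umbilical vein endothelial cells in the 4H system, 24 h after chemical dosing. Cell-surface uPAR measured by ELISA, fitted in both directions versus DMSO; cytotoxicity checked by SRB total protein in parallel cultures.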
# [2] = read-out: Vascular endothelial growth factor receptor 2 (Homo sapiens) (UniProt P35968); assay: BSK_4H_VEGFRII: BioMAP Diversity Plus: 4H Assay for Vascular endothelial growth factor receptor 2 (VEGFR2) Biomarker Activity (AID 2283031); details: primary human endothelial cells (HUVEC); actives raise or lower the signal
# How it was run: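 Primary human umbilical vein endothelial cells (4H system), 24 h exposure; cell-surface VEGFR2 measured by ELISA. Bidirectional fitting versus DMSO; cytotoxicity checked in parallel by SRB total-protein staining.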
# [3] = read-out: Human Leukocyte Antigen - DR isotype (HLADR), HLA-DRA (gene 3122); assay: BSK_BE3C_HLADR: BioMAP Diversity Plus: BE3C Assay for Human Leukocyte Antigen - DR isotype (HLADR) Biomarker Activity (AID 2283032); details: primary human bronchial epithelial cells; actives raise or lower the signal
# How it was run: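 BioMAP BE3C format: human bronchial epithelium, 24 h compound treatment, ELISA detection of HLA-DR, with bidirectional analysis relative to DMSO.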
# [4] = read-out: Vascular cell adhesion molecule 1 (VCAM1), VCAM1 (gene 7412); assay: BSK_4H_VCAM1: BioMAP Diversity Plus: 4H Assay for Vascular cell adhesion molecule 1 (VCAM1) Biomarker Activity (AID 2283033); details: primary human endothelial cells (HUVEC); actives raise or lower the signal;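 on outcome: cell-surface VCAM-1 protein measured by ELISA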
# How it was run: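 In this human endothelial (HUVEC) system, biomarker ELISA was run 24 h after compound addition, and total protein in parallel wells was assessed by SRB at 560 nm; DMSO served as negative control.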
# [5] = read-out: Interferon-gamma inducible Protein 10 (IP10), CXCL10 (gene 3627); assay: BSK_BE3C_IP10: BioMAP Diversity Plus: BE3C Assay for Interferon-gamma inducible Protein 10 (IP10) Biomarker Activity (AID 2283034); details: primary human bronchial epithelial cells; actives raise or lower the signal
# How it was run: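 BE3C cells (human bronchial epithelial, primary); 24 h exposure; ELISA for IP-10; DMSO-referenced bidirectional fit.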
# [6] = read-out: Monokine induced gamma interferon (MIG), CXCL9 (gene 4283); assay: BSK_BE3C_MIG: BioMAP Diversity Plus: BE3C Assay for Monokine induced gamma interferon (MIG) Biomarker Activity (AID 2283035); details: primary human bronchial epithelial cells; actives raise or lower the signal;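 further: MIG protein measured by ELISA in BE3C cultures after 24 h of dosing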
# How it was run: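 hu bronchial epithelial 1° cells, 24 h cpd; MIG by ELISA; bidirectional fit, DMSO = baseline.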
# [7] = read-out: Transforming growth factor beta 1 (TGFb1), TGFB1 (gene 7040); assay: BSK_BE3C_TGFb1: BioMAP Diversity Plus: BE3C Assay for Transforming growth factor beta 1 (TGFb1) Biomarker Activity (AID 2283036;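 further: TGF-b1 protein level measured by ELISA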); details: primary human bronchial epithelial cells; actives raise or lower the signal
# How it was run: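 TGF-b1 measured via ELISA, 24 h after chemical dosing of human bronchial epithelial cells (BE3C). Overt cytotoxicity assessed in parallel by SRB (0.1%, TCA-fixed, 560 nm); analysis bidirectional relative to DMSO.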
# [8] = read-out: Plasminogen activator inhibitor-1 (PAI1), SERPINE1 (gene 5054); assay: BSK_BE3C_PAI1: BioMAP Diversity Plus: BE3C Assay for Plasminogen activator inhibitor-1 (PAI1) Biomarker Activity (AID 2283037); details: primary human bronchial epithelial cells; actives raise or lower the signal
# How it was run: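 In this multiplexed primary-cell system, bronchial epithelial cells receive test chemical and are sampled at 24 h. PAI-1 is read by ELISA, with DMSO serving as negative control for bidirectional fitting.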
# [9] = read-out: urokinase plasminogen activator (uPA), PLAU (gene 5328); assay: BSK_BE3C_uPA: BioMAP Diversity Plus: BE3C Assay for urokinase plasminogen activator (uPA) Biomarker Activity (AID 2283038); details: primary human bronchial epithelial cells; actives raise or lower the signal;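 further: uPA protein level quantified by ELISA in cell cultures; uPA read one day after compound addition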
# How it was run: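 Primary human bronchial epithelial cells, uPA measured by ELISA 24 h after dosing. Bidirectional change relative to DMSO; cytotoxicity checked in parallel cultures by sulforhodamine B total-protein staining.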
# [10] = read-out: Urokinase-type plasminogen activator receptor (uPAR), PLAUR (gene 5329); assay: BSK_BE3C_uPAR: BioMAP Diversity Plus: BE3C Assay for Urokinase-type plasminogen activator receptor (uPAR) Biomarker Activity (AID 2283039); details: primary human bronchial epithelial cells; actives raise or lower the signal;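 further: cells exposed to compound for one day before measurement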
# How it was run: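 Chemically treated human bronchial epithelial cells (lung primary) are assayed for uPAR by ELISA after 24 h, with data fitted in both directions using DMSO as negative control.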
# [11] = read-out: Interleukin-6 (IL6), IL6 (gene 3569); assay: BSK_CASM3C_IL6: BioMAP Diversity Plus: CASM3C Assay for Interleukin-6 (IL6) Biomarker Activity for (AID 2283040); details: primary human coronary artery smooth muscle cells; actives raise or lower the signal
# [12] = read-out: Tissue plasminogen activator (tPA), PLAT (gene 5327); assay: BSK_BE3C_tPA: BioMAP Diversity Plus: BE3C Assay for Tissue plasminogen activator (tPA) Biomarker Activity (AID 2283041); details: primary human bronchial epithelial cells; actives raise or lower the signal;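 further: tPA level quantified by ELISA one day after compound addition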
# How it was run: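 Using human lung primary bronchial epithelial cells, tPA was measured by ELISA 24 h after dosing; data fitted relative to DMSO.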
# [13] = read-out: Interleukin-8 (IL8), CXCL8 (gene 3576); assay: BSK_CASM3C_IL8: BioMAP Diversity Plus: CASM3C Assay for Interleukin-8 (IL8) Biomarker Activity (AID 2283042); details: primary human coronary artery smooth muscle cells; actives raise or lower the signal;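 further: IL-8 protein level quantified by ELISA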
# [14] = read-out: Human Leukocyte Antigen - DR isotype (HLADR), HLA-DRA (gene 3122); assay: BSK_CASM3C_HLADR: BioMAP Diversity Plus: CASM3C Assay for Human Leukocyte Antigen - DR isotype (HLADR) Biomarker Activity (AID 2283043); details: primary human coronary artery smooth muscle cells; actives raise or lower the signal;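 further: cell-surface HLA-DR protein level quantified by ELISA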
# [15] = read-out: Macrophage colony-stimulating factor (MCSF), CSF1 (gene 1435); assay: BSK_CASM3C_MCSF: BioMAP Diversity Plus: CASM3C Assay for Macrophage colony-stimulating factor (MCSF) Biomarker Activity (AID 2283044); details: primary human coronary artery smooth muscle cells; actives raise or lower the signal;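 further: M-CSF protein amount quantified by ELISA after 24 h exposure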
# [16] = read-out: Low-density lipoprotein receptor (LDLR), LDLR (gene 3949); assay: BSK_CASM3C_LDLR: BioMAP Diversity Plus: CASM3C Assay for Low-density lipoprotein receptor (LDLR) Biomarker Activity (AID 2283045); details: primary human coronary artery smooth muscle cells; actives raise or lower the signal;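 further: LDLR protein level on the cell surface quantified by ELISA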
# [17] = read-out: Monocyte Chemoattractant Protein-1 (MCP1), CCL2 (gene 6347); assay: BSK_CASM3C_MCP1: BioMAP Diversity Plus: CASM3C Assay for Monocyte Chemoattractant Protein-1 (MCP1) Biomarker Activity (AID 2283046); details: primary human coronary artery smooth muscle cells; actives raise or lower the signal;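 further: MCP-1 level quantified by ELISA 24 h after dosing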
# [18] = BSK_CASM3C_Proliferation: Cell Proliferation Assessment in the BioMAP Diversity Plus: CASM3C Assay (AID 2283047); details: primary human coronary artery smooth muscle cells;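 further: sulforhodamine B total protein stain as relative cell number at 560 nm; sub-confluent cells exposed 48 h before staining; fitted both ways against DMSO so gain or loss of cell number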
# [19] = read-out: Monokine induced gamma interferon (MIG), CXCL9 (gene 4283); assay: BSK_CASM3C_MIG: BioMAP Diversity Plus: CASM3C Assay for Monokine induced gamma interferon (MIG) Biomarker Activity (AID 2283048); details: primary human coronary artery smooth muscle cells; actives raise or lower the signal;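 further: MIG protein level measured by ELISA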
# [20] = read-out: serum amyloid A (SAA), SAA1 (gene 6288); assay: BSK_CASM3C_SAA: BioMAP Diversity Plus: CASM3C Assay for serum amyloid A (SAA) Biomarker Activity (AID 2283049); details: primary human coronary artery smooth muscle cells; actives raise or lower the signal;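 further: SAA protein level quantified by ELISA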
smiles,measurement,setting,value
CC(C)=CC1C(C(=O)OCc2coc(Cc3ccccc3)c2)C1(C)C (stereo not given),outcome,[1],inactive
same,outcome,[2],inactive
same,outcome,[3],inactive
same,AC50,[4],4.5 µM (active)
same,outcome,[5],inactive
same,outcome,[6],inactive
same,outcome,[7],inactive
same,outcome,[8],inactive
same,outcome,[9],inactive
same,outcome,[10],inactive
same,outcome,[11],inactive
same,outcome,[12],inactive
same,outcome,[13],inactive
same,outcome,[14],inactive
same,outcome,[15],inactive
same,outcome,[16],inactive
same,outcome,[17],inactive
same,AC50,[18],24.6 µM (active)
same,outcome,[19],inactive
same,outcome,[20],inactive
O=C(O)c1c(Cl)ccc2cc(Cl)cnc12,outcome,[1],inactive
same,outcome,[2],inactive
same,outcome,[3],inactive
same,outcome,[4],inactive
same,outcome,[5],inactive
same,outcome,[6],inactive
same,outcome,[7],inactive
same,outcome,[8],inactive
same,outcome,[9],inactive
same,outcome,[10],inactive
same,outcome,[11],inactive
same,outcome,[12],inactive
same,outcome,[13],inactive
same,outcome,[14],inactive
same,outcome,[15],inactive
same,outcome,[16],inactive
same,outcome,[17],inactive
same,outcome,[18],inactive
same,outcome,[19],inactive
same,outcome,[20],inactive
COC(=O)c1c(C(F)F)nc(C(F)(F)F)c(C2=NCCS2)c1CC(C)C,AC50,[1],33.9 µM (active)
same,outcome,[2],inactive
same,AC50,[3],3.97 µM (active)
same,AC50,[4],20 µM (active)
same,AC50,[5],17.7 µM (active)
same,outcome,[6],inactive
same,outcome,[7],inactive
same,AC50,[8],3.97 µM (active)
same,outcome,[9],inactive
same,outcome,[10],inactive
same,outcome,[11],inactive
same,outcome,[12],inactive
same,outcome,[13],inactive
same,outcome,[14],inactive
same,outcome,[15],inactive
same,outcome,[16],inactive
same,outcome,[17],inactive
same,outcome,[18],inactive
same,outcome,[19],inactive
same,outcome,[20],inactive
CC(C)(C)C(=O)C(Oc1ccc(Cl)cc1)n1cncn1 (stereo not given),outcome,[1],inactive
same,outcome,[2],inactive
same,outcome,[3],inactive
same,outcome,[4],inactive
same,outcome,[5],inactive
same,outcome,[6],inactive
same,outcome,[7],inactive
same,outcome,[8],inactive
same,outcome,[9],inactive
same,outcome,[10],inactive
same,outcome,[11],inactive
same,outcome,[12],inactive
same,outcome,[13],inactive
same,outcome,[14],inactive
same,outcome,[15],inactive
same,outcome,[16],inactive
same,outcome,[17],inactive
same,outcome,[18],inactive
same,outcome,[19],inactive
same,outcome,[20],inactive
CC1(C)C(C(=O)OC(C#N)c2cccc(Oc3ccccc3)c2)C1(C)C (stereo not given),outcome,[1],inactive
same,outcome,[2],inactive
same,outcome,[3],inactive
same,outcome,[4],inactive
same,outcome,[5],inactive
same,outcome,[6],inactive
same,outcome,[7],inactive
same,outcome,[8],inactive
same,outcome,[9],inactive
same,outcome,[10],inactive
same,AC50,[11],30.9 µM (active)
same,outcome,[12],inactive
same,outcome,[13],inactive
same,outcome,[14],inactive
same,outcome,[15],inactive
same,outcome,[16],inactive
same,outcome,[17],inactive
same,AC50,[18],13.2 µM (active)
same,outcome,[19],inactive
same,outcome,[20],inactive
CC(C)Nc1nc(Cl)nc(NC(C)C)n1,outcome,[1],inactive
same,outcome,[2],inactive
same,outcome,[3],inactive
same,outcome,[4],inactive
same,outcome,[5],inactive
same,outcome,[6],inactive
same,outcome,[7],inactive
same,outcome,[8],inactive
same,outcome,[9],inactive
same,outcome,[10],inactive
same,outcome,[11],inactive
same,outcome,[12],inactive
same,outcome,[13],inactive
same,outcome,[14],inactive
same,outcome,[15],inactive
same,outcome,[16],inactive
same,outcome,[17],inactive
same,outcome,[18],inactive
same,outcome,[19],inactive
same,outcome,[20],inactive
